In PubChem BioAssay AID504444 (National Center for Advancing Translational Sciences (NCATS), 2011):
Values joined by “and” are separate entries in the source; they are usually repeats but may differ in a detail not shown here. Identical values can stand only once. In all, about 360,000 compounds went through this assay and about 7,500 (2.1%) were called active. Inconclusive results (about 20%) are left out. Calls follow the shape of the dose curve; as a rule, active = well fitted inhibition curve with a large enough effect; inconclusive = small, poorly fitted or top-dose-only effect, or effect the other way; inactive = flat fitted curve, though single readings scatter. The list comes from a sample in which actives are over-represented; it also holds similar structures and randomly drawn compounds. Where a call stands in place of a potency, no number is given.

Assay: Nrf2 qHTS screen for inhibitors; also: nearly all actives have a fitted effect of over 60% in size
Conditions: A549 ARE-Fluc reporter, luciferase luminescence, 18-24 h; series mostly up to 46 µM
How it was run: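 Cells were seeded and rested 2 h, then exposed to compounds for 18-24 h. CellTiter-Fluor was read first as a viability measure. BugLite was added 15 min before the final luminescent read of ARE-luciferase activity in A549 cells.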
Potency is read from the fitted curve at half-maximal effect.

SMILES | Potency
COc1ccc(C(CNC(=O)c2ccc(S(=O)(=O)Nc3ccccc3C)cc2)N2CCOCC2)cc1 (configuration not stated) | inactive
COc1ccc(-c2c(-c3cc(OC)cc(OC)c3)n(C)c3ccc(-c4ccn[nH]4)cc23)cc1 | 11.6 µM (active)
O=c1[nH]c(=O)c2nc3ccccc3nc2[nH]1 | inactive
CN1CCOC1c1ccc(C2OCCN2C)cc1 (configuration not stated) | inactive
CC(C)n1cnc2c(NCc3ccccc3)cc(OCC3CCN(C)CC3)cc21 | inactive
COc1ccc(NC(=O)c2cnc(NS(=O)(=O)c3ccccc3)nc2)cc1 | inactive
CCOC(=O)C1=C(CN2CCCCCC2)NC(=O)NC1c1cccc([N+](=O)[O-])c1 (configuration not stated) | inactive
CC(=NNC(=S)N1CCCCCC1)c1ccccn1 | 1.16 µM (active)
Cc1ccc(S(=O)(=O)/N=C(\N)c2ccc(F)cc2)cc1 | inactive
Cc1ccc(NC(=O)NC(C)c2c(-n3cccc3)sc(C)c2C)c(C)c1 (configuration not stated) | 18.4 µM (active)
N#Cc1ccc(Oc2ccc(C(F)(F)F)cc2NC(=O)c2ccc(F)cc2)cc1 | inactive
CC(C)(C)OC(=O)C[C@@H]1C/C=C\C[C@@H](CC(=O)N[C@H](CO)Cc2ccccc2)C(=O)NC[C@@H](c2ccccc2)OC1=O | inactive
COc1ccc(NS(=O)(=O)c2cc(NC(=O)/C=C/c3cc(OC)c(OC)c(OC)c3)ccc2N2CCCCC2)cc1 | inactive
CCn1cc(C(=O)OCC(=O)Nc2cc(C)cc(C)c2)c(=O)c2ccc(C)nc21 | inactive
CC1(C)C(=O)CCC2(C)C1=CCC1C2C(=O)CC2(C)C1CCC2(O)C(=O)CO (configuration not stated) | inactive
COc1ccc(CCNC(=O)c2ccc(-n3c(C)cc4c3CCCC4)cc2)cc1OC | inactive
COC(=O)c1ccccc1NC(=O)c1cc(-c2ccccc2O)no1 | inactive
CC[N+]1(CC)CC2=Cc3ccccc3CC2C1 (configuration not stated) | 23.1 µM (active)
CCSc1nnc(NC(=O)c2cc(=O)c3cc(C)c(C)cc3o2)s1 | inactive
CSc1ccc(CN2C(=O)NC3(CCCCCC3)C2=O)cc1 | 18.4 µM (active)
O=C1N[C@@H](c2ccccc2)COC(=O)[C@H](Cc2ccc(F)cc2)C/C=C\C[C@@H]1CC(=O)N(CCO)Cc1ccccc1 | inactive
C[C@@H]1NS(=O)(=O)c2cc(Cl)ccc2O[C@@H]1c1ccccc1 | inactive
CCOC(=O)c1cccc(NC(=O)C(Cc2ccccc2)NS(=O)(=O)c2cccc3nsnc23)c1 (configuration not stated) | inactive
CCC(=O)Nc1ccc2nc(SCC(=O)N3CCc4ccccc43)sc2c1 | inactive
CCCCN(CC)CCCNC(=O)CS(=O)(=O)Cc1nc(-c2cccc(OC)c2)oc1C | inactive
O=C(O)CN1CCN(C(c2ccccc2)c2ccccc2)CC1 | inactive

SMILES | Potency
O=C(CN1CCN(C2CCS(=O)(=O)C2)CC1)N1N=C(c2ccc(Cl)cc2)CC1c1ccco1 (configuration not stated) | inactive
CC1CCCCN1S(=O)(=O)CCNC(=O)c1ccccc1 (configuration not stated) | inactive
CCOc1ccc2[nH]c3nc(SCC(=O)NC4CCCC4)nnc3c2c1 | inactive
O=C(NCc1nnc(C(=O)Nc2ccc(C(F)(F)F)cc2Cl)o1)c1ccccc1 | inactive
O=C(Nc1ccc(Cl)cc1)Nc1ccc(C(=O)N2CCOCC2)cc1 | inactive
CCN(Cc1ccncc1)C(=O)CCc1ccccc1 | inactive
CC(=O)c1c(C)[nH]c(C(=O)OCC(=O)Nc2sc3c(c2C#N)CCCC3)c1C | 18.4 µM (active)
CCCCNC(=O)CN1C(=O)NC(Cc2ccccc2)(Cc2ccccc2)C1=O | inactive
O=C(NCc1ccccc1)c1cccc(NC(=O)C2CCCCC2)c1 | inactive
Cc1ccc(-n2cnc3ncnc(-c4ccccc4)c32)cc1 | inactive
COc1ccc(C(=O)OCC(=O)c2ccc(C)c(S(=O)(=O)N3CCOCC3)c2)cc1OC | 20.6 µM (active)
COc1ccc(S(=O)(=O)N/N=C\c2ccc(OC)c(COc3ccc(C)cc3[N+](=O)[O-])c2)cc1 | inactive
Cn1ccc(NC(=O)Nc2ccc(Cl)cc2)n1 | inactive
COc1cc(/C=N/NC(=O)Nc2ccccc2)ccc1OCCOc1ccccc1C | 14.6 µM (active)
CC(=O)Nc1nc2ccccc2n1Cc1ccc(C)cc1 | 18.4 µM (active)
O=S(=O)(Nc1ccc2ccccc2c1)N1CCCCC1 | inactive
Cc1oc(-c2ccccc2)nc1Cn1c(SCc2cccc(C(F)(F)F)c2)nc2cccnc21 | 25.9 µM (active)
O=C(NNC(=S)Nc1ccccc1)c1cccc(S(=O)(=O)N2CCOCC2)c1 | inactive
COCCn1c(SCC(=O)Nc2ccccc2F)nc2c(c1=O)SCC2 | 4.11 µM (active)
COc1cccc(NS(=O)(=O)c2ccc(-c3coc(C)n3)cc2)c1 | inactive
OCCCNc1nc(-c2ccccc2)c2cc(Cl)ccc2n1 | inactive
CCOc1ccc(NC(=O)COC(=O)C2CCC(=O)N2)c([N+](=O)[O-])c1 (configuration not stated) | inactive
Cc1cccc(C)c1NC(=O)COC(=O)c1c(C)nn(-c2ccccc2)c1C | inactive
O=C(CSc1nc2ccccc2c(=O)n1Cc1ccc(F)cc1)NCC1CCCO1 (configuration not stated) | inactive
COc1ccccc1CNC(=O)C1CCN(S(=O)(=O)c2ccc3c(c2)CC(C)N3C(=O)C2CC2)CC1 (configuration not stated) | inactive
CCOc1ccc(N2C(=O)CC(N(CCc3ccc(OC)c(OC)c3)C(=S)Nc3ccccc3)C2=O)cc1 (configuration not stated) | 23.1 µM (active)

SMILES | Potency
COc1cccc(CNC(=O)c2ccc3c(c2)N(Cc2ccc(C(F)(F)F)cc2)C(=O)c2ccccc2S3)c1OC | inactive
COc1cc(C2c3c(oc4ccccc4c3=O)C(=O)N2c2nc(C)c(C)s2)ccc1O (configuration not stated) | inactive
CCOC(=O)Cc1csc(SCC(=O)Nc2ccc(C)cc2F)n1 | inactive
CC[C@]12c3[nH]c4ccc(Cl)cc4c3CCN1C(=O)[C@@H](CC(=O)NCCCOC)C[C@@H]2C(=O)N1CCN(C(=O)c2ccco2)CC1 | inactive
CC(=O)N1c2ccc(S(=O)(=O)N3CCC(C(=O)N4CCN(c5ccccc5)CC4)CC3)cc2CC1C (configuration not stated) | inactive
CN1CCN(C(=O)c2ccc(-c3ccc(Br)cc3)o2)CC1 | inactive
CCOc1ccc(C(=O)c2cn(Cc3ccc(F)cc3)c3ccc(F)cc3c2=O)cc1 | inactive
Cc1oc(C)c2c(=O)cc(-c3ccc4c(c3)OCO4)cc(OC(=O)c3ccc(Cl)cc3)c12 | inactive
COc1ccc(Br)cc1/C=N/Nc1ccc(S(=O)(=O)Nc2ccccc2C(=O)O)cc1[N+](=O)[O-] | inactive
C=CCn1c(=N)n(CC(O)COc2ccc(OC)cc2)c2ccccc21 (configuration not stated) | inactive
O=C(CSc1nc2ccccc2[nH]1)Nc1nc(-c2ccccc2)c(-c2ccccc2)o1 | inactive
COc1cccc(CN2CCc3nc(SCC(=O)Nc4ccccc4)[nH]c(=O)c3C2)c1 | inactive
Cc1ccc(/C=C(\C#N)C(=O)Nc2cc(C)ccc2C)cc1 | inactive
O=S(=O)(Nc1ccc2nc(-c3cccc(Cl)c3)oc2c1)c1ccccc1 | inactive
Cc1ccccc1NC(=O)c1cc(S(=O)(=O)Nc2cccc(C(=O)O)c2)ccc1Cl | inactive
CCn1nccc1C(=O)Nc1ccc(Cl)c(Cl)c1 | inactive
CC(=O)Nc1cccc(-c2nc3ccccc3s2)c1C | 7.31 µM (active)
COC(=O)c1cccc(N2C(=O)C3C4C=CC(CC4)C3C2=O)c1 (configuration not stated) | inactive
CCOC(=O)C1CCCN(C(=O)C2CCN(S(=O)(=O)c3ccc(Cl)c(C(F)(F)F)c3)CC2)C1 (configuration not stated) | inactive
Cc1ccc(NC2=C(c3ccc(C(F)(F)F)cc3)C(=O)c3ccccc32)cc1F | inactive
CCN(CC)c1ccc(NC(=O)CN2C(=O)c3cccnc3Oc3ccc(Cl)cc32)c(C)c1 | inactive
COc1cc(OC)c(C(=O)OCC(=O)N2CC(=O)Nc3ccccc32)cc1OC | inactive
O=S(=O)(c1cccc(C(F)(F)F)c1)N1CCN(c2nc(-c3cccs3)nc3ccccc23)CC1 | inactive
CC(C)N(C(=O)COC(=O)c1ccccc1C(=O)N1CCN(c2ccc(F)cc2)CC1)C(C)C | inactive
CCc1cc2c(N3CCN(c4nnc(CC)s4)CC3)ncnc2s1 | 23.1 µM (active)
O=C(c1ccc(C(F)(F)F)cc1)N1CCC(c2nc(-c3ccc(S(=O)(=O)N4CCCC4)cc3)no2)CC1 | 7.31 µM (active)

SMILES | Potency
COc1ccc(NS(=O)(=O)c2cccc(C(=O)NCCc3ccc(S(N)(=O)=O)cc3)c2)cc1 | inactive
C[C@H](CO)N1C[C@H](C)[C@@H](CN(C)Cc2ccc(-c3ccccc3)cc2)Oc2ccc(NC(=O)Cn3cnnn3)cc2C1=O | inactive
Oc1ccc(CN2CCN(c3ncccn3)CC2)cc1 | inactive
O=C(OCCOc1ccccc1Cl)c1cc(S(=O)(=O)N2CCCCC2)ccc1N1CCOCC1 | 6.51 µM (active)
CCOC(=O)C1CCCN(C(=O)c2ccc3c(c2)sc2nc(-c4ccc(CC)cc4)cn23)C1 (configuration not stated) | inactive
Cc1cc([N+](=O)[O-])c(=O)[nH]c1C | inactive
CCOC(=O)/C(=N\Nc1ccccc1[N+](=O)[O-])c1csc(Nc2ccccc2)n1 | 20.6 µM (active)
Cc1cccc(-n2ncc3c(=O)[nH]c(SCC(=O)Nc4cc(C)on4)nc32)c1 | inactive
CC1CCN(C(=O)c2cccc(S(=O)(=O)N3CCCc4ccccc43)c2)CC1 | inactive
Cc1ccc(Cl)cc1NC(=O)CCC(=O)N1CC(C)Sc2ccccc21 (configuration not stated) | inactive
Cc1nn(-c2ccc(N3CCCCC3)nn2)c(C)c1CCC(=O)NCc1ccc(F)cc1 | inactive
CCOC(=O)c1ccc(N2C(=O)c3n[nH]c(-c4ccco4)c3C2c2ccc(O)cc2)cc1 (configuration not stated) | inactive
CSCCC(NC(=O)COc1ccccc1)C(=O)OCc1ccc(Cl)cc1 (configuration not stated) | inactive
CCCCN(C(=O)c1cccc(N2C(=O)c3ccccc3C2=O)c1)c1c(N)n(CCCC)c(=O)[nH]c1=O | inactive
CCOC(=O)c1c(-c2ccccc2)oc2cc(Br)c(O)c(C=O)c12 | 20.6 µM (active)
Cc1ccc(NC(=O)NC2CCCCC2)cc1S(=O)(=O)N1CCOCC1 | inactive
O=[N+]([O-])c1ccccc1S(=O)(=O)Nc1cccc2cccnc12 | 5.8 µM (active) and 11.6 µM (active)
Cc1nnc2n1N=C(c1ccccc1)CS2 | inactive
COc1cc(OC)cc(C(=O)Nc2ccc(S(=O)(=O)Nc3cc(C)on3)cc2)c1 | inactive
COc1cccc2c1cc1c(=O)n(CC(=O)N3CCN(c4ccccc4)CC3)nc(C)n12 | inactive
CCN(CC)S(=O)(=O)c1ccc(N(C)Cc2ccc(C(F)(F)F)cc2)nc1 | 18.4 µM (active)
CCS(=O)(=O)c1ccc2oc(SCC(=O)N3c4ccccc4CC3C)nc2c1 (configuration not stated) | inactive
CCOc1ccc(N(CC(=O)NC2CCCCCC2)S(=O)(=O)c2c(C)[nH]c(=O)[nH]c2=O)cc1 | inactive
COC(=O)c1ccccc1NC(=O)c1ccc(C#N)cc1 | inactive
